Among all 400,000 compounds or so, about 2,100 (0.53%) were called active. About 14% were inconclusive and are not listed. How the calls were made is not given here. This excerpt belongs to a sample that is enriched for actives.
biological target: Ataxin-2 (Homo sapiens) (UniProt Q99700); experiment: qHTS for Inhibitors of ATXN expression.; assay type: functional
Sequence (Q99700 whole entry): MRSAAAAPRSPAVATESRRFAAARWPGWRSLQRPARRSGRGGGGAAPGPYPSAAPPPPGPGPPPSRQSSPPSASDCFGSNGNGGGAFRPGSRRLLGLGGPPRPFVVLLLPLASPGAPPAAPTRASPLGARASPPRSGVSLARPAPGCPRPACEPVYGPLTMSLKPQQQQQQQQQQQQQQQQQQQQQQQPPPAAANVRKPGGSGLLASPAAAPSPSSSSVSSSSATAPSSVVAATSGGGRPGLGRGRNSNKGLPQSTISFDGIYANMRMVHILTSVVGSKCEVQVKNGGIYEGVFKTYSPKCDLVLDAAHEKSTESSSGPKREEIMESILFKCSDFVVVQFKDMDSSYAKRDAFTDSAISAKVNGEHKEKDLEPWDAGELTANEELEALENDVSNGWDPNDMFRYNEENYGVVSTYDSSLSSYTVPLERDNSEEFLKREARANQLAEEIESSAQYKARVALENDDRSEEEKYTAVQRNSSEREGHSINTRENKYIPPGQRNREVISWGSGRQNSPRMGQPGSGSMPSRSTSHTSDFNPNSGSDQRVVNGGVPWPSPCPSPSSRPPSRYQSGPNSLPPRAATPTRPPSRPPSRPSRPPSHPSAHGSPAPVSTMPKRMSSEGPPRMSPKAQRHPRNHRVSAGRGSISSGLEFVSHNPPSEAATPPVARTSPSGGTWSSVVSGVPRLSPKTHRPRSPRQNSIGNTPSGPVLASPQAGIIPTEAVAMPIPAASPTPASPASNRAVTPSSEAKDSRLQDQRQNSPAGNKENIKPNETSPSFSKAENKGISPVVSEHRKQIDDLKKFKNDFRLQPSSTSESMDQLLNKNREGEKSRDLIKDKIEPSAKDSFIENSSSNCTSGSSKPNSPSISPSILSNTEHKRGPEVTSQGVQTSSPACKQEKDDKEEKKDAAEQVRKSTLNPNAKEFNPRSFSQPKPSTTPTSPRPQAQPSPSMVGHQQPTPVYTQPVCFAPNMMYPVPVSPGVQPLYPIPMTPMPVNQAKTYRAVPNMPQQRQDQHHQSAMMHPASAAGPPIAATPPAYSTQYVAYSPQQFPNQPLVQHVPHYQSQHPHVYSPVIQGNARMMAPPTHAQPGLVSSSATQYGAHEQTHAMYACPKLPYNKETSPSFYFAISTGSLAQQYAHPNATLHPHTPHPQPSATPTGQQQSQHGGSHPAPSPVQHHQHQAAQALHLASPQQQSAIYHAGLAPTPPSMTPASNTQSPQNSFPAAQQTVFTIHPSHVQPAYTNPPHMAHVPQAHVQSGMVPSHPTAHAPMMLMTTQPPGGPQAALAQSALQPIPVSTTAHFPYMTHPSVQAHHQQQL

Structure (SMILES) | Potency
CCc1cc(=O)oc2c(CN3CCN(C)CC3)c(O)c(Cl)cc12 | inactive
Cc1ccc(NC(=O)Cn2sc3ccccc3c2=O)cc1 | 25.1 µM (active)
CCc1nc2ccc(C(=O)Nc3nnc(C)s3)cc2nc1CC | inactive
O=C(NNc1ccccn1)C(c1ccccc1)c1ccccc1 | inactive
CCc1noc(C)c1C(=O)N1CCN(c2cccc(Cl)c2)CC1 | inactive
COc1cc(Cn2c(N)c(C#N)c3nc4ccccc4nc32)cc(OC)c1 | inactive
CC(C)CN(C(=O)CN1CCCCCC1)c1c(N)n(CC(C)C)c(=O)[nH]c1=O | inactive
CN(CCC#N)C(=O)COC(=O)c1c2c(nc3ccccc13)/C(=C/c1ccco1)CC2 | inactive
COc1ccccc1/C=C/C=C1\Oc2c(ccc(O)c2CN(C)C)C1=O | inactive
CCCNS(=O)(=O)c1ccc2nc(NC(=O)c3ccc(F)cc3)sc2c1 | 39.8 µM (active)
O=C(O)c1ccc(N/N=C/c2ccc(-c3ccc(Cl)cc3Cl)o2)cc1 | inactive
CC/C(=N\Nc1ccc([N+](=O)[O-])cc1[N+](=O)[O-])c1ccc(O)cc1 | 8.91 µM (active)
CCc1cccc(CC)c1NC(=O)/C(C#N)=C/c1ccccc1C(F)(F)F | 39.8 µM (active)
O=C(Nc1ccc(NC(=O)C2CC2)nc1)c1cnccn1 | inactive
COc1ccc(-n2cc(C(=O)c3ccccc3O)cn2)cc1 | inactive
CC1CCN(CCN=C(S)Nc2ccc(Cl)cc2)CC1 | inactive
O=C(O)c1cc(N/N=C/C=C/c2ccccc2)ccc1Cl | inactive
O=C(NCCN1CCCOC1=O)C(=O)NCCN1CCCOC1=O | inactive
Cc1ccc(C(=O)c2coc3c2C(=O)C(=O)c2ccccc2-3)cc1 | 39.8 µM (active)
N#CC12COC3(CCCCC3C1(C#N)C#N)OC2=N (stereo not drawn) | inactive
Cc1cc(N(C)Cc2ccccc2)nc2cc(O)ccc12 | inactive

Structure (SMILES) | Potency
O=C1CSc2ccc(S(=O)(=O)NCc3ccc(F)cc3)cc2N1 | inactive
O=C(c1nnsc1[S+]([O-])c1ccc(Cl)cc1)N1CCOCC1 (stereo not drawn) | 20 µM (active)
N#Cc1ccccc1S(=O)(=O)N1CCN(C(=O)CCC2CCCC2)CC1 | inactive
COc1cc(OC)c(NC(=O)C(C)n2nc(-c3ccc(C)c(C)c3)ccc2=O)cc1Cl (stereo not drawn) | 35.5 µM (active)
C[n+]1c(/C=C/c2ccc(O)cc2)ccc2ccccc21 | 26.7 µM (active)
c1ccc(N2CC3COc4ccccc4C3=N2)cc1 (stereo not drawn) | inactive
FC(F)(F)c1ccccc1/C=N/Nc1ccccn1 | inactive
O=C(COC(=O)c1cncc(Br)c1)NCc1cccs1 | inactive
C(=C\c1ccco1)/C1=NN(c2ccccc2)C(c2ccco2)C1 (stereo not drawn) | inactive
COC(=O)C1=CN(CC2CCCO2)C=C(C(=O)OC)C1c1cccc(O)c1 (stereo not drawn) | inactive
CNC(=O)c1ccc(-c2sc3nc(N4CCOCC4)c4c(c3c2N)CC(C)(C)OC4)o1 | inactive
CCOC(=O)c1c(CSC(=N)N)n(C)c2cc(Br)c(OC(C)=O)cc12 | 35.5 µM (active)
C#CCNC(=O)C(C)c1ncc(C(F)(F)F)cc1Cl (stereo not drawn) | inactive
O=C(NC(=S)N1CCN(c2ccc(Cl)cc2[N+](=O)[O-])CC1)c1cccs1 | 17.8 µM (active)
O=C(O)c1cccc(NC(=O)c2cc3cc(Br)cc(Br)c3oc2=O)c1 | inactive
COc1ccc(C2CC(c3ccc(F)cc3)n3nc(NC(=O)c4ccco4)nc3N2)cc1 (stereo not drawn) | inactive
Cc1csc(SCC(=O)NC(=O)NC(C)(C)C)n1 | inactive
Oc1nc2cc3ccccc3cc2nc1C(F)(F)F | inactive
CC(=O)Nc1nn(CC(C)C)c2nc3ccc(C)cc3cc12 | inactive
Cc1ccc(/C=C2\CCC3=C2OC(N)=C(C#N)C3c2ccc(C)cc2)cc1 (stereo not drawn) | inactive
Cc1cc2nc(-c3ccco3)c(Cc3ccccc3C(F)(F)F)n2c(C)c1Br | 39.8 µM (active)

Structure (SMILES) | Potency
O=Cc1ccc(O)c2ncccc12 | inactive
COC(=O)c1cc2c(s1)-c1cc(F)ccc1OC2 | inactive
Cc1occc1-c1nnc(SCC(=O)NC2CCCCC2)o1 | inactive
O=C(Cc1ccc(NC2=NC3CS(=O)(=O)CC3S2)cc1)N1CCN(c2ccc(F)cc2)CC1 (stereo not drawn) | inactive
CC[C@@H](C)[C@H](NC(=O)OC(C)(C)C)c1nnc(S(=O)(=O)Cc2cc(C)ccc2C)o1 | 39.8 µM (active)
Cc1ccc(/C=N/N2CCCCC2)o1 | inactive
O=C(CN1CCN(C(=O)c2c(F)cccc2F)CC1)Nc1ccccc1C(F)(F)F | inactive
CC1(Cc2cccc(C(F)(F)F)c2)C(=O)Nc2ccc(-c3ccc(F)c(Cl)c3)cc21 (stereo not drawn) | 39.8 µM (active)
Cc1ccc(C2OC34CCCCCC3C(C#N)(C(=N)O4)C2(C#N)C#N)cc1 (stereo not drawn) | inactive
CCOC(=O)C1=Nc2ccccc2C1=[N+]=[N-] | 39.8 µM (active)
CCOC(=O)N1CCN(S(=O)(=O)c2c(C)nc3scc(C)n3c2=O)CC1 | inactive
Clc1ccc(/C=C\c2[nH]ccc3c4ccccc4nc2-3)cc1 | inactive
Cc1cccc2c(SCC(N)=O)nc(-c3ccccc3)nc12 | inactive
COc1ccc(NC(=O)c2ccc(-c3ccc(-c4noc(C)n4)cc3C)cc2)cc1N1CCN(C)CC1 | 39.8 µM (active)
CC(=O)c1cccc(NC(=O)/C=C/c2ccc([N+](=O)[O-])s2)c1 | 5.97 µM (active)
CN(C)c1ccc(C=Cc2nccc3ccccc23)cc1 | inactive
CCCCN(C)C1=CC2=CC(=C(C#N)C#N)CCC2CC1 (stereo not drawn) | inactive
Cc1ccc(C(=O)Nc2ccc3c(c2)OCO3)cc1NC(=O)c1ccco1 | inactive
COCCn1c(SCC(=O)Nc2ccc(NC(C)=O)cc2)nc2ccccc2c1=O | inactive
O=C1C(Br)=Cc2cccc3cccc1c23 | inactive
Cc1[nH]c2ccccc2c1/C=C/c1nc2ccccc2c(=O)n1CCO | inactive
